We go through seven molecules from PubChem BioAssay (NCI).

Some test systems named below: NCI-H23 lung; NCI-H226 lung; NCI-H322M lung; HOP-62 NSCLC; NCI-H460 lung; HOP-92 NSCLC; NCI-H522 lung; A549/ATCC NSCLC; 786-0 renal; COLO 205 colon; DU-145 prostate; K-562 leukemia; MALME-3M melanoma; MDA-MB-231 breast; RXF 393 renal; SF-268 CNS; SF-295 CNS; SF-539 CNS; UACC-257 melanoma; M14 melanoma.
Experiment in all cases: NCI-60 one-dose screen, 48 h (100 = growth as untreated, 0 = no growth, -100 = all killed)
Common to all, as to settings: 10 µM unless noted

This is part of a sample that, as a whole, favours compounds with a hit. Of some 83,000 tested, about 20% had one in any assay.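 Cells were grown in 96-well plates and exposed to the test compound at a single concentration for 48 hours; results are reported as percent growth, with values below 10 considered active.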 Values without a mark were called inactive. Calls of active or inactive are those of the source.

Consider `O=C1CCC(C(=O)NN(c2ccccc2)c2ccccc2)N1` (stereo not given), for which the growth in the assay with NCI-H23 lung is 108%; in the assay on NCI-H226 lung, 96.3%; with NCI-H322M lung, 107%; in the assay with HOP-62 NSCLC, 101%; with NCI-H460 lung, 101%; in the assay with HOP-92 NSCLC, 69.6%. The growth in the assay on NCI-H522 lung was 96.5%; in the assay with A549/ATCC NSCLC it was 103%; with 786-0 renal it was 48.9%; in the assay with COLO 205 colon, 111%; in the assay with DU-145 prostate it was 101%; with K-562 leukemia, 12.2%. The growth was 104% in the assay on MALME-3M melanoma; 110% in the assay on MDA-MB-231 breast; 118% in the assay on RXF 393 renal; 83.2% with SF-268 CNS; 99% with SF-295 CNS; 94.6% with SF-539 CNS. Besides, the growth is 102% in the assay on UACC-257 melanoma and 12% with M14 melanoma.
With `O=C1/C(=C/c2ccc(Br)cc2)COc2ccc(O)c(O)c21`, the growth with NCI-H23 lung is 18.3%; in the assay with NCI-H226 lung, 71%; in the assay on NCI-H322M lung, 30.7%; in the assay on HOP-62 NSCLC it was -24.5% (active); in the assay with NCI-H460 lung it was 12%; with HOP-92 NSCLC, -33.4% (active). The growth is -70.4% (active) in the assay on NCI-H522 lung; 20.6% in the assay on A549/ATCC NSCLC; -70.4% (active) with 786-0 renal; 15.4% in the assay on COLO 205 colon; 6.06% (active) with DU-145 prostate; 5.3% (active) in the assay with K-562 leukemia. The growth is -17.2% (active) in the assay with MALME-3M melanoma; -4.69% (active) in the assay on MDA-MB-231 breast; -49.2% (active) in the assay with RXF 393 renal; -36.7% (active) in the assay with SF-268 CNS; 57.6% in the assay with SF-295 CNS; -94.2% (active) in the assay with SF-539 CNS. The growth was 9.86% (active) in the assay with UACC-257 melanoma and 9.59% (active) with M14 melanoma.
Consider `COC(=O)C1=C(C(=O)Nc2cccnc2)C2OC1(C(Cc1ccccc1)Oc1ccccc1)C1OC21` (stereo not given), for which the growth with NCI-H23 lung was 95.9%; with NCI-H226 lung it was 88.4%; with NCI-H322M lung, 98.4%; in the assay with HOP-62 NSCLC, 93%; in the assay on NCI-H460 lung it was 103%; in the assay with HOP-92 NSCLC, -74.2% (active). Further, the growth in the assay on NCI-H522 lung was -48% (active); with A549/ATCC NSCLC, 88.8%; in the assay with 786-0 renal, 49.7%; in the assay with COLO 205 colon, -46.9% (active); with DU-145 prostate, 72.8%; in the assay on K-562 leukemia, -48.4% (active). The growth with MALME-3M melanoma was -74.7% (active); with MDA-MB-231 breast it was 59.8%; in the assay on RXF 393 renal it was 59.1%; in the assay with SF-268 CNS it was 86.5%; in the assay with SF-295 CNS, 100%; in the assay with SF-539 CNS it was 72%. The growth was 79.1% in the assay on UACC-257 melanoma and 11.7% with M14 melanoma.
On to `Nc1n[nH]c2ccc([C@@H]3Nc4cc5[nH]ncc5cc4[C@H]4C5CCC(C5)[C@@H]34)cc12` (stereo not given in full), for which the growth in the assay with NCI-H23 lung is 27.3%; with NCI-H226 lung, 15%; with NCI-H322M lung, 43%; in the assay with HOP-62 NSCLC, 46.9%; with NCI-H460 lung, 7.16% (active); in the assay with HOP-92 NSCLC, 58.2%. In addition, the growth in the assay on NCI-H522 lung is 13.9%; in the assay with A549/ATCC NSCLC, 24.6%; with 786-0 renal, 28.3%; in the assay on COLO 205 colon, -11.9% (active); with DU-145 prostate, 21.2%; in the assay with K-562 leukemia, 10.6%. For the same molecule, the growth in the assay on MALME-3M melanoma was 46.9%; in the assay on MDA-MB-231 breast, 12.7%; with RXF 393 renal, -2.95% (active); with SF-268 CNS it was 45.4%; in the assay with SF-295 CNS, 11.8%; in the assay with SF-539 CNS it was -11.3% (active). Moreover, the values for the growth in the assay on UACC-257 melanoma and with M14 melanoma were 67.4% and -3.7% (active), respectively.
Take `COc1cc(C2C3=C(COC3=O)N(CCO)c3cc4c(cc32)OCCO4)cc(OC)c1OC` (stereo not given): the growth in the assay on NCI-H23 lung is 14.5%; with NCI-H226 lung, 13.5%; in the assay with NCI-H322M lung it was 36.9%; in the assay on HOP-62 NSCLC it was 15.4%; in the assay with NCI-H460 lung, 1.13% (active); with HOP-92 NSCLC, 26.8%. For the same molecule, the growth with NCI-H522 lung is -10% (active); in the assay with A549/ATCC NSCLC it was 11.9%; in the assay on 786-0 renal it was 1.83% (active); in the assay with COLO 205 colon it was -85.9% (active); in the assay with DU-145 prostate it was -30.1% (active); with K-562 leukemia, 5.23% (active). Also, the growth in the assay with MALME-3M melanoma was 53.7%; in the assay on MDA-MB-231 breast, 9.38% (active); with RXF 393 renal, -8.9% (active); in the assay on SF-268 CNS, 26.8%; with SF-295 CNS it was -5.17% (active); with SF-539 CNS, -25.4% (active). For the same molecule, the results for the growth in the assay on UACC-257 melanoma and in the assay on M14 melanoma were 42.5% and -28.8% (active), respectively.
As to `NC(CSC(c1ccccc1)(c1ccccc1)c1ccc2c(c1)OCO2)C(=O)O` (stereo not given), the growth in the assay with NCI-H23 lung was 14.6%; with NCI-H226 lung, 75%; in the assay with NCI-H322M lung, 26.6%; with HOP-62 NSCLC, 55.3%; with NCI-H460 lung it was 7.27% (active); in the assay on HOP-92 NSCLC it was 10.9%. In addition, the growth in the assay on NCI-H522 lung is -20.9% (active); in the assay with A549/ATCC NSCLC it was 18.5%; in the assay on 786-0 renal it was 51.1%; with COLO 205 colon, -32% (active); with DU-145 prostate it was -26.3% (active); with K-562 leukemia, 8.25% (active). Besides, the growth was 47.6% in the assay with MALME-3M melanoma; 19.8% in the assay on MDA-MB-231 breast; -5.81% (active) with RXF 393 renal; 38.8% with SF-268 CNS; -27.6% (active) in the assay on SF-295 CNS; 13.4% in the assay with SF-539 CNS. For the same molecule, the growth in the assay with UACC-257 melanoma is 32.6%; in the assay on M14 melanoma, -19.4% (active).
As for `c1ccc2cc(Cn3c[n+](Cc4ccc5ccccc5c4)c4ccccc43)ccc2c1`, the growth in the assay on NCI-H23 lung is -0.737% (active); in the assay with NCI-H226 lung, 19.6%; in the assay with NCI-H322M lung, 34.6%; in the assay with HOP-62 NSCLC, 3.98% (active); with NCI-H460 lung it was -34.2% (active); in the assay with HOP-92 NSCLC, -27.7% (active). Besides, the growth in the assay on NCI-H522 lung is -28.8% (active); in the assay with A549/ATCC NSCLC it was 30.9%; in the assay on 786-0 renal, -68.2% (active); in the assay with COLO 205 colon, -80.7% (active); with DU-145 prostate, 15%; in the assay with K-562 leukemia, -49.7% (active). Further, the growth in the assay with MALME-3M melanoma is -17.8% (active); in the assay with MDA-MB-231 breast, -54.1% (active); in the assay with RXF 393 renal, -56.5% (active); with SF-268 CNS, -30.5% (active); with SF-295 CNS, 6.18% (active); in the assay on SF-539 CNS, 17.7%. Moreover, the growth in the assay on UACC-257 melanoma is -38.6% (active); in the assay on M14 melanoma, -80.6% (active).
